Drawing on PubChem BioAssay (EPA / NIEHS), this text covers outcome for 25 compounds.

Activity calls are given as the source filed them. Rule for the calls: active = hit-call score of the fitted dose curve at least 0.9, where 1 is the maximum; inactive = score below 0.9.

A short description of this test: ATG_TA_CIS: Attagene CIS-FACTORIAL HepG2 Assay for human TA Basal Promoter (AID 2282964). Conditions: HepG2 Attagene CIS-factorial TA basal promoter reporter; actives raise or lower the signal. The essentials: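 Cis-factorial format in HepG2: reporters report endogenous factors, not chimeric Gal4 fusions. After 24 h treatment, reporter transcripts were measured by RT-PCR-capillary electrophoresis fluorescence, analysed bidirectionally versus DMSO.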
Turning to `CCCC(O)C(O)CO` (stereo not given), the compound was classed as inactive. On to `COCCc1ccc(OCC(O)CNC(C)C)cc1` (stereo not given), for which the outcome was inactive. The result for `NCCNc1cccc2ccccc12` reads “inactive”.

As to `C=C(C#N)C(=O)OCC`, the call was inactive. The same measure for `CC(C)=CCCC(C)CC(=O)O` (stereo not given): “inactive”; for `CCOC(=O)c1ccc(N)cc1`: “inactive”; for `CC1=CC[C@@]23C[C@@H]1C(C)(C)[C@@H]2CC[C@H]3C`: “inactive”. As to `C=C(C)CNCC`, the outcome was inactive. Turning to `CC(=O)NCCO`, the compound was classed as inactive. The result for `CC(C)(N=C=O)c1cccc(C(C)(C)N=C=O)c1` reads “inactive”. The result for `COC(=O)c1ccc(C)cc1C1=NC(C)(C(C)C)C(=O)N1` (stereo not given) (tested in a mixture with another compound) reads “inactive”; that for `CN1C(=O)c2ccccc2C1=O`, “inactive”; that for `OCCCCC(O)CO` (stereo not given), “inactive”. The same measure for `CCCCCCCCCCCC(=O)OC[C@@H](O)[C@H]1OC[C@H](O)[C@H]1O`: “inactive”; for `CN(c1nccc(=O)[nH]1)C1CCN(c2nc3ccccc3n2Cc2ccc(F)cc2)CC1`: “inactive”.

Regarding `CCCCCC(C)=O`, the outcome was inactive. The result for `C[C@H](CCC(=O)NCC(=O)O)[C@H]1CC[C@H]2[C@@H]3[C@H](O)C[C@@H]4C[C@H](O)CC[C@]4(C)[C@H]3C[C@H](O)[C@]12C` reads “inactive”; that for `CC(C=O)Cc1ccc(C(C)(C)C)cc1` (stereo not given), “inactive”; that for `CN1CCOCC1`, “inactive”. In the case of `c1ccc(CN(Cc2ccccc2)Cc2ccccc2)cc1`, the call was inactive. The same measure for `CC/C=C\CC/C=C/CO`: “inactive”; for `CCCC(=O)c1ccccc1`: “inactive”. Consider `CCCCCCC(=O)c1ccccc1`, for which the outcome was inactive. The same measure for `O=C1OC(=O)c2c(Cl)c(Cl)c(Cl)c(Cl)c21`: “inactive”.

On to `C=C(CC(=O)O)C(=O)O`, for which the result was inactive.
